Bioassay records (PubChem)
Shown are actives, neighbours in structure and some others; about 13% of the full set was active somewhere.
HCMV antiviral: qHTS Assay for inhibitors of the human cytomegalovirus (HCMV); HFF cells, HCMV-luciferase reporter, 72 h; stronger effect = lower value; AID 1259415, 2018; hit rate 4.5% among 410,000; activity change, negative = inhibition, % at 57.5 µM; in the data active means activity change below about -60%; inconclusive means no clear call, values can overlap the other calls; inactive means above about -39%
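Inhibition of viral replication was scored as loss of reporter luminescence in HFFs infected with HCMV-luciferase (MOI 1 PFU/cell) for 72 h; compounds tested at 2 doses, normalized to buffer and Salinomycin controls.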
Pf growth 48h: Primary qHTS for delayed death inhibitors of the malarial parasite plastid, 48 hour incubation | AID 504832, 2011 | hit rate 5.9% among 310,000 | Potency, µM (highest dose often 28.7 µM), inactives show top-dose activity change, negative = inhibition, hits mostly inhibitors | P. falciparum luciferase growth in erythrocytes, 48 h; further: potency means the concentration at half of the fitted maximal effect
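In quantitative HTS format, infected erythrocytes bearing luciferase-reporter parasites were treated for a single generation at 37 C. Luminescence after adding detection reagent served as the growth measure.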
Pf growth 96h: Primary qHTS for delayed death inhibitors of the malarial parasite plastid, 96 hour incubation. hit rate 6.9% among 320,000. P. falciparum luciferase reporter growth, 96 h. Potency, µM (series often up to 28.7 µM), for inactives: at the top dose activity change, negative = inhibition, usual class: inhibitors. AID 504834, 2011; further: potency means the concentration at half of the fitted maximal effect
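Erythrocytes infected with luciferase-expressing P. falciparum were dispensed at 2% hematocrit and 0.05% parasitemia (final), then incubated with compounds 96 hours at 37 C in 5% CO2. Luminescence after detection reagent addition reported growth.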
HCV inh: qHTS Assay for Inhibitors of Hepatitis C Virus (HCV); Huh7.5.1 HCVcc-Cre infection, luciferase reporter, 44 h; Potency, µM (titrated, usually from 41.8 µM), without a hit: at the highest dose activity change, negative = inhibition, most hits filed as inhibitors; AID 651820, 2012; hit rate 3.4% among 340,000; further: potency means the concentration at half of the fitted maximal effect
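Luciferase read-out (15 sec integration) after a 15 min room-temperature substrate step quantifies HCVcc-Cre infection. Cells, 1,000 per well, had compound added 4 h post-plating, then virus at ~0.5 moi, and were cultured 44 h.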
Starred values were filed as active, the others as inactive; ? = inconclusive; nt = no result given. Unless noted, the call rests on the fitted dose curve; in most records, active means well fitted inhibition curve with a large enough effect; inconclusive means small, poorly fitted or top-dose-only effect, or another doubt; inactive means no such curve, though single readings can be large or run the other way. On the % scale 0 is the no-effect control and ±100 the full control effect.

SMILES	HCMV antiviral	Pf growth 48h	Pf growth 96h	HCV inh
COc1cccc([C@@H]2CC=C(C(=O)O)[C@H](c3cccc(Cl)c3)N2S(=O)(=O)c2ccc(C)cc2)c1	-38.0	?	11.7µM*	8.7%
CC(O)(c1ccc(F)c(F)c1)c1nc(-c2cccc(F)c2)cs1 (centres undefined)	-7.1	nt	nt	nt
Cc1cc(Cl)ccc1OCC(=O)N(Cc1sccc1C)C1CCS(=O)(=O)C1 (centres undefined)	-4.8	nt	nt	nt
COc1ccc([C@@H]2[C@@H](C(=O)N3CCOCC3)CC(=O)N2C(=O)C2CC2)cc1	11.4	nt	nt	nt
CCOc1ccccc1NC(=O)NC(CC)c1c(-n2cccc2)sc2c1CCN(C)C2 (centres undefined)	-2.5	nt	nt	nt
COc1cccc(CSc2nc3cc4c(cc3cc2C)OCCO4)c1	-14.4	-7.6%	5.86µM*	?
CN(C)c1ccc(C(=O)Nc2ccc(O)c3c(=O)cc(-c4ccccc4Cl)oc23)cc1	-15.5	?	?	31.6µM*
CC(c1nnc(SCC(=O)Nc2cc([N+](=O)[O-])ccc2F)n1Cc1ccccc1)N(C)C (centres undefined)	-39.7	8.28µM*	5.22µM*	-21.0%
CCOC(=O)N1CCN(S(=O)(=O)c2ccc(C(=O)N(CCCN(C)C)c3nc4c(F)cc(F)cc4s3)cc2)CC1	-5.4	3.7%	4.1%	?
COC(=O)c1c(NC(=O)c2ccc(S(=O)(=O)N3CCC(C)CC3)cc2)sc2c1CCN(C)C2	-14.3	nt	nt	nt
Cc1ccc(Nc2c([N+](=O)[O-])c(=O)n(C)c3ccccc23)cc1	-11.1	-19.0%	1.65µM*	-10.3%
COc1ccc(CNC(=O)C2(CC3CC(c4ccccc4)=NO3)CCN(C(=O)OC(C)(C)C)CC2)cc1 (centres undefined)	2.9	nt	nt	-17.6%
CCN(CC)S(=O)(=O)c1ccc(N2CCOCC2)c(NC(=O)c2ccc3c(c2)OCCO3)c1	-3.4	?	?	?
COC(=O)[C@]12CCCCC=C1N(Cc1ccccc1)C(=O)[C@H](CC(=O)NCC1CCCCC1)C2	-5.0	nt	nt	nt
O=C(NC1CCCc2c1cnn2-c1cc(F)cc(F)c1)c1ccc[n+]([O-])c1 (centres undefined)	-12.6	2.1%	-13.5%	11.1%
COc1cc2c(cc1NC(=O)COc1ccc(Br)c(C)c1)oc1ccccc12	-7.0	nt	nt	nt
Cc1cc(O)cc2c1C1CCC3(C)C(=O)CCC3C1C=C2 (centres undefined)	-97.5*	nt	nt	-17.1%
Cc1nc2nc(C)c(NS(=O)(=O)c3ccc(F)cc3)c(=O)n2[nH]1	10.7	nt	nt	nt
O=C(c1cccc(NS(=O)(=O)c2ccc(F)c(F)c2)c1)N1CCN(C(c2ccccc2)c2ccccc2)CC1	-15.9	13.1µM*	?	?
CCN1CCCC1CNC(=O)CS(=O)(=O)Cc1nc(-c2ccccc2C)oc1C (centres undefined)	20.7	11.7µM*	-16.1%	?
O=C(N/N=C/c1ccccn1)c1cc(-c2ccccc2)nc2ccccc12	9.5	?	13.1µM*	10.6%
CC(C)N=C(NS(=O)(=O)c1cccs1)c1ccccc1	-31.0	-7.7%	13.1µM*	19.5%
Cc1ccc(C(CNS(=O)(=O)c2ccc([N+](=O)[O-])cc2)N2CCN(C)CC2)cc1 (centres undefined)	-14.9	?	?	11.2µM*
CCc1ccc(NC(=O)c2sc(-n3nc(C)c(Cc4ccc(OC)cc4)c3C)nc2C)cc1	47.8	nt	nt	nt
Cc1ccc(NC(=O)C[n+]2ccccc2)cc1C	11.3	13.9%	9.28µM*	10.7%
SMILES	HCMV antiviral	Pf growth 48h	Pf growth 96h	HCV inh
CCCCNC(=O)C1(C)CCN1Cc1cccc2c(OC)cc(C(=O)OCC)cc12 (centres undefined)	23.4	nt	nt	nt
COc1ccc(S(=O)(=O)N2CCN(C)CC2)cc1	24.2	24.7%	?	14.6%
Cn1c(=O)n(C)c2cc(NS(=O)(=O)c3ccc(F)cc3)c(NCc3ccccc3)cc21	-17.5	nt	nt	nt
O=C(CCN1CCOCC1)c1ccc2c(c1)OCCO2	-26.3	-7.6%	15.7%	11.2µM*
COCCN(Cc1cc2ccc(C)cc2[nH]c1=O)S(=O)(=O)c1ccccc1	-30.9	0.0%	?	0.4%
Cc1ccc2nc(SCC(=O)O)nc(C)c2c1	48.8	18.5%	-6.0%	11.0%
CCCCn1c(N)c(N(CCOC)C(=O)c2cc(-c3ccc(C)cc3)nc3ccccc23)c(=O)[nH]c1=O	-29.3	?	11.7µM*	10.7%
Cc1c(Cc2ccccc2)c(=O)oc2cc(OCC(=O)NCc3ccccn3)ccc12	-63.0*	?	?	?
CCNc1nc(NC(C)(C)C)nc(N2CCCC2)n1	-27.3	1.47µM*	-25.9%	?
C#CCOCCOCCOCCNc1nc(N2CCN(C(=O)CCCCCCCCCCNC(=O)[C@@H](CCSC)n3cc(CCO)nn3)CC2)nc(N2CCN(C(=O)CCCCCCCCCCNC(=O)[C@H](CCCN=C(N)N)n3cc(C[C@@H](C)CC)nn3)CC2)n1	nt	3.29µM*	1.17µM*	?
Cc1cccc([C@@H]2[C@@H]3C(=O)N(Cc4ccccc4)C(=O)[C@@H]3[C@]3(Cc4ccccc4)C(=O)N(c4ccc(C(F)(F)F)cc4)C(=O)N23)c1	?	8.28µM*	8.28µM*	5.1%
Cc1ccc(NC(=O)N2CC3CCCN3c3ccccc32)cc1Cl (centres undefined)	21.7	nt	nt	nt
COc1ccc(C(=O)CSc2nc(C)cc(=O)[nH]2)cc1C	0.0	nt	-28.2%	5.9%
COC(=O)c1ccc(CNC(=O)c2nc(Cn3nc(C)c(Br)c3C)no2)cc1	8.5	nt	nt	nt
COc1ccc(CN2CCC(=O)N([C@H](CO)CC(C)C)CC2)cc1OC	-68.0*	29.6%	-12.9%	-8.6%
O[C@H]1[C@H](O)[C@@H](O)CN2CC[C@H](O)[C@H]12	-35.0	-14.9%	20.1%	13.7%
O=S(=O)(c1ccccc1)N(CC(O)Cn1c2ccccc2c2ccccc21)c1ccccc1 (centres undefined)	-14.7	?	2.33µM*	?
CC(C)(C)c1ccc(Cn2c(=N)n(CC(O)c3ccco3)c3ccccc32)cc1 (centres undefined)	nt	2.33µM*	11.7µM*	10µM*
CC(C)CCNC(=O)CN1C(=O)CSc2ccc(S(=O)(=O)N3CCC(C)CC3)cc21	-24.2	nt	nt	nt
O=C(c1ccco1)N1c2ccccc2Sc2ccccc21	?	?	17.9%	14.8%
C=CCc1cccc(/C=N/NC(=O)c2ccc3nc[nH]c3c2)c1O	-100.6*	?	?	?
CCOC(=O)N1CCc2c(sc(NCc3cccs3)c2C(=O)Nc2cc(Cl)ccc2OC)C1	2.2	nt	nt	nt
CS(=O)(=O)N(CC(=O)N1CCN(C(c2ccccc2)c2ccccc2)CC1)C1CCCCC1	21.2	nt	2.62µM*	-12.2%
Cc1ccc(C(C(=O)NCc2ccc(F)cc2)N(Cc2ccco2)C(=O)c2snc(C(N)=O)c2N)o1 (centres undefined)	-81.5*	0.0%	-16.0%	?
CCOC(=O)Cn1c(=O)c2c(nc(N3CCOCC3)n2Cc2ccccc2)n(C)c1=O	-27.3	nt	nt	nt
CCOc1cccc(CN2CCCC(N3CCc4ccccc4C3)C2)c1O (centres undefined)	0.9	1.65µM*	-19.4%	-21.9%
